Compound activity as filed in PubChem BioAssay.
Her2 expr inh = Her2 kinase expression inhibition; 0.69% of 65,000 active; P04626; HER2 level % of control, % at 10 µM; SKBR-3 HER2 protein level, AlphaScreen, 18-24 h; active compounds read low;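 active = HER2 level under 5% of the carrier-only control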;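 also: lower value means stronger loss of Her2 protein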
Target sequence (P04626 whole entry, looked up): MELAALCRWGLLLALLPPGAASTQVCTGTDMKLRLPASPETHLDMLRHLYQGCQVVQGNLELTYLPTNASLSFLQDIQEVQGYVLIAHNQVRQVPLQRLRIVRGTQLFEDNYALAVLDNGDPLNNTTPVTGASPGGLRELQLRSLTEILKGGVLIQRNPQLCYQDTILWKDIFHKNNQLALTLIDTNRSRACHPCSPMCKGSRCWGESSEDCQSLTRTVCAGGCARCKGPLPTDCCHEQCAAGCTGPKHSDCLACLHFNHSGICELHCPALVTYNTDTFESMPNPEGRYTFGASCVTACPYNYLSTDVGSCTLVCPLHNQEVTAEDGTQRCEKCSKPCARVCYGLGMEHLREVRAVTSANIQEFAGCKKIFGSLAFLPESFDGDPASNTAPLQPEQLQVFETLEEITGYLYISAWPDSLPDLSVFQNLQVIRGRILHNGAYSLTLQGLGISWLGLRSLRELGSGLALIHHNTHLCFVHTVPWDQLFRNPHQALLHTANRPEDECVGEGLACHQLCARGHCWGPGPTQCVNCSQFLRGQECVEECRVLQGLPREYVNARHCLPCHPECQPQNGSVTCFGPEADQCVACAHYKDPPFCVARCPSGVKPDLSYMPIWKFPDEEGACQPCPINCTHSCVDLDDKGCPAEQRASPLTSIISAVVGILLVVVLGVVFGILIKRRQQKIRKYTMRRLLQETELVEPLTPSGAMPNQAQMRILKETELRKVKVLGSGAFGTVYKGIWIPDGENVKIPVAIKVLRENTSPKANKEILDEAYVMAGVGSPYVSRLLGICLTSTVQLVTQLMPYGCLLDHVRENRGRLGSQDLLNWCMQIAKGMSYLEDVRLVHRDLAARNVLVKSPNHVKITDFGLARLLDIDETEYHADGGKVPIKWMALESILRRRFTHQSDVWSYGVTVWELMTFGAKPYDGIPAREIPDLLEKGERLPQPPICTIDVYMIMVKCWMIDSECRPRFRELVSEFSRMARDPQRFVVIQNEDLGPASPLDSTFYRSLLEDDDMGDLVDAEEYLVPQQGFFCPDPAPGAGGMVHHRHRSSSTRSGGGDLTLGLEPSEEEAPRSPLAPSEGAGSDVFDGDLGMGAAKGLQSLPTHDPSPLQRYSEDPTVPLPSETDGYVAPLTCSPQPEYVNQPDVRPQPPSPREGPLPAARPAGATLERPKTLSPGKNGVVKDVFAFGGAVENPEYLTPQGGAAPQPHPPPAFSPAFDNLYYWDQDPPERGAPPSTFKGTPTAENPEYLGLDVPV
Jurkat tox 60K = cytotoxic compounds reducing Jurkat cell viability. Jurkat E6.1 viability, ATP luminescence, 48 h. inhibition, % at 4 µM. 1.2% of 56,000 active. AID 463;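 active = inhibition above the mean inhibition of all tested compounds plus 3 SD, cut at about 28% in these data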
SKBR3 24h inh = SK-BR-3 proliferation inhibitors | SK-BR-3 viability, CellTiter-Glo ATP luminescence, 24 h; active compounds read low | viability, % at 10 µM | 0.47% of 41,000 active | AID 847;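 active = viability at or below the median of all test compounds minus 3 SD, in both replicates if run twice, cut at about 45% in these data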
Numbers stand for hits; – = inactive; ? = inconclusive; · = no result shown. In the library only some 2% were active in any assay of this set; here they are far more common.

SMILES | Her2 expr inh | Jurkat tox 60K | SKBR3 24h inh
COC(=O)CCC(=O)N1CCc2cc(S(=O)(=O)N3CCN(c4ccccc4Cl)CC3)ccc21 | – | – | –
O=C(CP(=O)(c1ccccc1)c1ccccc1)Nn1cnnc1 | – | · | –
Cn1nnc2cc(C(=O)N3CCC(c4ccccc4)C3)ccc21 (configuration not stated) | – | – | –
O=C(Nc1ccc(F)cc1)N1CCN(c2nc3ccccc3s2)CC1 | – | – | 41
Cc1cccc(NC(=O)Cn2cnc3sc(C)c(S(=O)(=O)N4CCC(C)CC4)c3c2=O)n1 | – | · | –
CCOC1(OCC)N=C(N)C2(C#N)C(c3ccc(NC(C)=O)cc3)C12C#N (configuration not stated) | – | – | –
Cc1ccc(N(C(=O)C2CCC(=O)N2)C2(C(=O)NC3CCCCC3)CCCCC2)cc1 (configuration not stated) | – | · | –
O=C(C1CCN(S(=O)(=O)c2cccc3cccnc23)CC1)N1CCN(C2CCCC2)CC1 | – | – | ·
CN(C)c1ccc(-c2nn3c(-c4ccncc4)nnc3s2)cc1 | – | – | –
CCOc1ccccc1NC(=O)c1c(NC(=O)CNCc2ccco2)sc2c1CCC2 | – | – | –
CCCCN1C(=O)c2ccc(C(=O)NC3=NCCS3)cc2C1=O | – | – | –
COc1cccc(N2CCN(c3c4c(nc5ncnn35)CCC4)CC2)c1 | – | · | 25
Cc1ccccc1NC(=O)CSc1nc(N)c(C#N)c(-c2cccs2)c1C#N | – | – | –
CC(C)C(=O)NC(c1ccco1)c1ccc2cccnc2c1O (configuration not stated) | – | 90 | ·
Cc1cc(C(=O)COc2ccc(-c3nnco3)cc2)c(C)n1Cc1ccccc1 | – | · | ·
O=C1CC(NCc2ccccc2F)C(=O)N1c1ccccc1 (configuration not stated) | – | – | 39.2
Nc1c(S(=O)(=O)c2cccc(Cl)c2)c2nc3ccccc3nc2n1/N=C/c1ccc(O)c(O)c1 | -13 | – | 2.7
COc1cc2c(cc1OC)CN(c1ccc(-c3ccccc3OC)nn1)CC2 | -3.7 | – | –
O=C(CCN1C(=O)COc2ccccc21)NCc1cccs1 | – | – | ·
Cc1cc(Oc2ccccc2)nc2ccc(O)cc12 | – | – | –
O=C(CCN1C(=O)c2ccccc2S1(=O)=O)Nc1nc2c(s1)CCCC2 | – | – | –
Cc1ccc(-n2c(C)cc(C(=O)OCC(=O)N(CC(C)C)C3CCS(=O)(=O)C3)c2C)cc1 (configuration not stated) | – | – | ·
O=C(Nc1ccccc1C(F)(F)F)N1CCN(c2ccc3nncn3n2)CC1 | – | – | ·
CCOC(=O)Cc1csc(NC(=O)COc2ccc(OC)cc2)n1 | 4.1 | – | ·
COc1cc(C)c(C(C)C)cc1S(=O)(=O)N1CCN(C)CC1 | – | – | –
SMILES | Her2 expr inh | Jurkat tox 60K | SKBR3 24h inh
CCOc1ccc2sc(NS(=O)(=O)c3ccc(OC)c(OC)c3)nc2c1 | – | – | –
COc1cc(-c2nc(-c3ccc(NC(=O)c4ccc5c(c4)OCO5)cc3)no2)cc(OC)c1OC | -3.3 | – | ?
O=C(CSc1nnc(SCC(=O)c2ccco2)s1)c1ccco1 | – | – | ·
CCOC(=O)C(NCc1ccccc1OC)(NC(C)=O)C(F)(F)F (configuration not stated) | – | – | –
Cc1ccc(-n2ncc3c(=O)[nH]c(SC(C)C)nc32)cc1 | – | – | ·
CCOc1ccc(N2C(=O)CC(NCc3ccc(F)cc3)C2=O)cc1 (configuration not stated) | – | – | –
Cc1nn(-c2ccc(Cl)cc2)c2[nH]c(=O)c(CNCc3ccc4c(c3)OCO4)cc12 | -19.3 | – | –
COc1ccc(Cl)cc1NC(=O)CCN1CCN(c2ccccc2C)CC1 | – | · | ·
CC(=O)c1ccc(OCCCC(=O)OCC(=O)N2CCN(c3ccccc3)CC2)cc1 | – | – | ·
CC1(C)CC(=O)C2=C(C1)OC(=O)C2(NC(=O)c1cccs1)C(F)(F)F (configuration not stated) | -12 | – | –
COc1cc2c(cc1NC(=O)CN(C)Cc1nc3ccccc3c(=O)[nH]1)oc1ccccc12 | – | – | ·
CCOC(=O)N1CCN(C(=O)C2CCCN(Cc3nc(-c4ccc(Cl)cc4)oc3C)C2)CC1 (configuration not stated) | – | 49 | ·
CCOC(=O)N1CCN(Cc2nc(N)nc(Nc3ccc(Oc4ccccc4)cc3)n2)CC1 | · | – | –
CCNC(=O)NC(=O)COC(=O)c1ccccc1SCC(=O)NC(=O)NCC | – | – | ·
C/C(N)=C(/C#N)C(=O)CSc1nnc(NC(C)C)s1 | – | – | ·
CCCSC1=C(C#N)C(c2ccc(OC)cc2)C2=C(CC(C)(C)CC2=O)N1 (configuration not stated) | – | · | –
N#Cc1c(-c2ccco2)cc(-c2ccccn2)nc1N | -1.2 | – | –
Cc1ccc(N(CC(=O)Nc2cccc(C)c2)S(=O)(=O)c2cccc3nonc23)cc1 | – | – | –
CN(CC(=O)NCc1ccco1)S(=O)(=O)c1cccc2cccnc12 | – | – | ·
c1ccc2c(-c3nc4ncccc4o3)cccc2c1 | – | – | –
O=C1NCCCC2c3cc(O)c4ccccc4c3OC12N1CCCCC1 (configuration not stated) | – | – | 5.1
COc1ccc(-c2c3c(=O)n(C)c(=O)n(C)c3cn2C2CCCCC2)cc1 | – | – | –
COc1ccccc1-c1nnc2sc(-c3cnccn3)nn12 | – | – | –
CC(C)C[C@H](N)c1nnc(S(=O)(=O)Cc2ccc(F)cc2)o1 | – | – | 32.7
O=C1CCC(C(=O)NC2(C(=O)NC3CCCCC3)CCCCC2)N1 (configuration not stated) | – | · | 28.2
SMILES | Her2 expr inh | Jurkat tox 60K | SKBR3 24h inh
Cc1sc2ncnc(SCC(=O)c3cccs3)c2c1C | – | – | –
CCOC(=O)C1=C(N)n2c(s/c(=C\c3ccco3)c2=O)=C(C(=O)OC(C)C)C1c1ccco1 (configuration not stated) | – | · | –
CCOC(=O)c1c(COc2ccccc2)oc2ccc(O)cc12 | – | 45 | ·
COC(=O)C(Cc1ccccc1)NC(=O)CSc1nc(N)cc(=O)[nH]1 (configuration not stated) | – | – | –
COc1ccc(CC(=O)Nc2ccc(-c3noc(-c4cc(OC)c(OC)c(OC)c4)n3)cc2)cc1 | – | · | ·
CC(C)Cn1c(=O)c(C(=O)Nc2cnccn2)c(O)c2ccccc21 | – | – | –
CCOC(=O)N1CCN(C(=O)CSCc2nc(-c3ccccc3F)oc2C)CC1 | – | – | ·
CCN(CC)S(=O)(=O)c1ccc(C2CNC(=O)C2)cc1 (configuration not stated) | – | – | ·
COc1cccc(N2CCN(c3ncnc4c3[nH]c3ccccc34)CC2C)c1 (configuration not stated) | – | · | –
CCSc1nnc(NC(=O)c2ccccn2)s1 | – | 76 | ·
C=CC[N+](C)(C)CCCNC(=O)/C=N/O | – | · | –
O=C(CSc1nc2cc(Cl)ccc2s1)c1ccco1 | -1.4 | · | –
CC1CC(C)CN(Cc2nc3c(c(=O)n(C)c(=O)n3C)n2Cc2ccccc2Cl)C1 (configuration not stated) | – | – | ·
O=C1NCCCC2c3c(cc(Br)c(O)c3Br)OC12N1CCOCC1 (configuration not stated) | – | – | –
Oc1c(C(Nc2nc3ccccc3s2)c2ccco2)ccc2cccnc12 (configuration not stated) | – | 62 | ·
O=C1CCCN1c1ccc(S(=O)(=O)Nc2ccc3c(c2)OCCO3)cc1 | – | 82 | –
Cc1ccc(-c2nnn(CC(=O)N(Cc3ccccc3)C(C(=O)NC3CCCC3)c3ccncc3)n2)o1 (configuration not stated) | – | – | –
C/C=C(\C)CN1CCc2cc(OC)c(OC)cc2C1 | – | – | ·
O=C(CSc1ncnc2sc3c(c12)CCCC3)c1ccco1 | – | – | ·
CS(=O)(=O)N(CCc1ccccc1)CC(N)=O | – | – | –
